Bead autofluor: flagged as autofluorescent in microsphere protease counterscreen; compound autofluorescence counterscreen, microsphere flow cytometry; hits give high values; fluorescence intensity (test concentration not listed); 3.1% of 360,000 active; AID 624483; in the data active = fluorescence intensity above about 16000
BoNT-F LC inh: BoNT/F light chain protease inhibitors, primary screen, biochemical, flow cytometry, MLPCN library; inhibition, % at 10 µM; Botulinum neurotoxin type F light chain protease (Clostridium botulinum); 0.22% of 360,000 active; AID 588497, 2011; Multiplex microsphere protease cleavage assay; in the data active = inhibition above about 35%, passing the limit was not always enough; also: plate controls were buffer without enzyme for full effect and enzyme alone for no effect
BoNT A protease: BoNT/A light chain protease inhibitors, primary screen, biochemical, flow cytometry, MLPCN library; inhibition, % at 10 µM; multiplex microsphere protease substrate cleavage; 0.17% of 360,000 active; also: plate controls were buffer without enzyme for full effect and enzyme alone for no effect
Anthrax LF prot: Bacillus anthracis LF protease inhibitors, primary screen, biochemical, multiplex microsphere, MLPCN library | multiplex microsphere protease cleavage assay | inhibition, % at 10 µM | 0.12% of 360,000 active | AID 588501, 2011 | Lethal factor (Bacillus anthracis), P15917; also: plate controls were buffer without enzyme for full effect and enzyme alone for no effect
GDH-TPI counter-1: GDH-TPI coupling enzyme inhibitors, primary screen, artefact control for M. tuberculosis FBA inhibitor project, biochemical, absorbance, full deck; inhibition, % at 4.8 µM; GDH-TPI coupled enzyme counterscreen, NADH absorbance; 1.2% of 360,000 active; in the data active = inhibition above about 30%;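 also: 0% = DMSO wells and 100% = wells lacking the enzyme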
Mtb FBA inh: Mtb FBA enzyme inhibitors, primary screen, biochemical, fluorescence, strain H37Rv; Fructose-bisphosphate aldolase (Mycobacterium tuberculosis (strain ATCC 25618 / H37Rv)), …; purified M. tuberculosis FBA, fluorescence read-out; inhibition, % at 1 µM; 2.3% of 360,000 active; in the data active = inhibition above about 27%;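 also: 0% = vehicle and 100% = reference inhibitor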
Mtb FBA inh conf: M. tuberculosis aldolase blockers, biochemical, fluorescence, strain H37Rv, confirmation; purified M. tuberculosis FBA, fluorescence read-out; 78% of 5,600 active; inhibition, % at 1 µM; shares compounds with Mtb FBA inh; in the data active = inhibition above about 27%;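 also: 0% = vehicle wells and 100% = reference inhibitor wells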
GDH-TPI counter-2: GDH-TPI coupling enzyme inhibitors, artefact control for M. tuberculosis FBA inhibitor project, biochemical, fluorescence, high throughput | inhibition, % at 1 µM | GDH-TPI coupled enzyme counterscreen | 81% of 5,600 active | AID 652141, 2013 | shares compounds with Mtb FBA inh; in the data active = inhibition above about 10%
Numbers without * were called inactive; ? = inconclusive; . = not tested or not shown; + = active, no number. Shown are actives, neighbours in structure and some others; about 6.7% of the full set was active somewhere. Rule as the data show it, unless noted: active = inhibition above about 30%; inconclusive = no clear call, values can overlap the other calls; inactive = below that.

SMILES | Bead autofluor | BoNT-F LC inh | BoNT A protease | Anthrax LF prot | GDH-TPI counter-1 | Mtb FBA inh | Mtb FBA inh conf | GDH-TPI counter-2
Cc1ccc(S(=O)(=O)NNc2c3ccccc3nc3ccc(Cl)cc23)cc1 | 3268 | -29.4 | 0.2 | -9.8 | 10.0 | 91.1* | 41.7* | 28.4*
CN(C)C(=O)Oc1ccc(-c2cn3cc(C(F)(F)F)ccc3n2)cc1 | 8473 | 9.9 | 1.4 | -3.0 | 5.8 | 34.2* | 70.0* | 58.5*
CCOC(=O)N(NC(=O)C(O)(C(C)C)C(C)C)c1ccccc1 | 2528 | 20.6 | 1.0 | -1.2 | 7.4 | 101.3* | 47.5* | 55.1*
O=C1c2nc3cc(-c4ccco4)[nH]n3c(=O)c2CN1Cc1ccccc1 | 3711 | ? | -4.5 | 3.6 | -0.8 | 97.2* | 104.2* | 67.1*
CC(C)(C)c1ccc(C(=O)NC(=S)NCc2cccnc2)cc1 | 2492 | -4.8 | 0.1 | -0.7 | 2.6 | 6.4 | . | .
CCCOc1ccc(C(=O)Nc2ccc(N3CCOCC3)cc2N2CCOCC2)cc1OCC | 2875 | -2.3 | -0.5 | 1.1 | 15.6 | -1.2 | . | .
CN(C)c1nc(-c2ccc([N+](=O)[O-])cc2)cs1 | 2781 | 5.5 | 10.1 | 8.7 | 11.7 | 33.7* | 193.5* | 141.6*
NCCSc1c(-c2ccc(Cl)cc2)[nH]c2ccccc12 | 4490 | -19.1 | -0.2 | -11.9 | 6.2 | 9.5 | . | .
CCC(NC(=O)Cc1c(C)c2c(cc(C)c3c(C)c(C)oc32)oc1=O)C(=O)O (stereo unspecified) | 2982 | -6.3 | -4.8 | 4.4 | 29.8 | 36.6* | 193.0* | 178.6*
CCCCN(C)Cc1c(C)[nH]c2ccc(OCC)cc2c1=O | 4088 | -14.8 | 7.7 | -1.4 | 27.4 | 34.9* | 5.1 | -4.6
Cc1nc2cc(-c3ccc(Cl)cc3)nn2c(C)c1CCC(=O)NCc1ccco1 | 5867 | -18.2 | -0.8 | 0.5 | 12.8 | 5.4 | . | .
COc1cc(OC)cc(C(=O)NCCNc2nc3cc(C)cc(C)c3cc2C#N)c1 | 3935 | 9.2 | 1.4 | -10.4 | 11.7 | 31.2* | -9.2 | -3.6
CCOC(=O)C1=C(C)Nc2ncnn2C1c1cccs1 (stereo unspecified) | 6491 | -1.3 | -0.2 | 0.8 | 13.8 | -0.5 | . | .
CN(C)CCN(Cc1cc2cc3c(cc2[nH]c1=O)OCO3)C(=S)NCC1CCCO1 (stereo unspecified) | 4696 | -1.0 | -0.6 | -4.7 | 21.7 | 50.3* | -0.5 | -3.9
COc1cc(/C=C2\SC(N)=NC2=O)cc(Cl)c1O | 3108 | 22.8 | -0.5 | -2.3 | 15.4 | -13.0 | . | .
CCCN(CCC)CCCNC(=O)c1cn(CCOC)c(=O)c2c1c1ccccc1n2C | 9809 | -5.1 | -0.1 | -2.7 | 20.1 | 32.3* | 118.4* | 89.9*
CCN(C(=O)COc1ccccc1[N+](=O)[O-])C1CCS(=O)(=O)C1 (stereo unspecified) | 2649 | -3.7 | -0.2 | 0.5 | 1.1 | -0.3 | . | .
CN(C)c1nc(N2CCN(c3ccc(F)cc3)CC2)c(C#N)c(=O)o1 | ? | ? | ? | ? | 2.4 | 0.9 | . | .
CC1=CC2=NC(=O)CC(C)(C(=O)N(CC(=O)NC3CCCC3)Cc3ccc(Cl)cc3)N2C=C1 (stereo unspecified) | 4980 | 0.6 | 0.8 | -1.5 | -3.9 | 57.9* | 115.1* | 122.2*
Nc1ccccc1C(=O)NCc1ccc(Cl)cc1 | 1956 | -10.2 | -0.4 | -2.0 | 11.1 | 49.4* | 160.5* | 139.0*
NC(=O)C1CCN(C(=O)COc2ccc3ccccc3c2)CC1 | 3191 | -5.4 | -0.8 | -2.3 | 5.0 | 0.0 | . | .
O=C(NCc1cccs1)C1CCCN(C(=O)Nc2ccc(F)cc2)C1 (stereo unspecified) | 4463 | -6.7 | -3.6 | -7.5 | -3.5 | -0.9 | . | .
CC(=O)c1ccc(/C=C/c2nc3ccccc3n2C)o1 | 3616 | ? | 6.1 | -15.3 | 7.8 | 46.1* | 24.8 | 16.9*

Assay outcomes from PubChem.
